# The panel holds about 83,000 compounds, 20% with a hit somewhere; the sample as a whole holds those more often.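 Cell lines were cultured in 96-well plates, exposed to a single compound concentration, and assessed for percent growth 48 hours later.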 Activity calls are given as the source filed them.
# Tested on: MDA-MB-468 breast
# Assay: NCI-60 one-dose screen, 48 h (100 = growth as untreated, 0 = no growth, -100 = all killed)
# Conditions: 10 µM
# Procedure: Growth inhibition of the MDA-MB-468 human Breast tumor cell line is measured as a screen for anti-cancer activity. Cells are grown in 96 well plates and exposed to the test compound for 48 hours. Compounds are tested at a single concentration, which is 10^-5 M for most compounds. The reported endpoint is percent growth (GI% or GIPRCNT), where numbers from 0 - 100% represent growth inhibition, and numbers from -100% - 0 represent cell death. For example, a value of 40 represents 60% growth inhibition. A value of 0 means no net growth occurred over the course of the experiment. A value of -40 indicates 40% of cells at the beginning of the experiment died by the end of the experiment. A value of -100 means all cells are dead at the end of the experiment.
# NCI-60 Human Tumor Cell Lines Screen was performed using the standard one-dose NCI protocol, which is described in more detail at https://dtp.cancer.gov/discovery_development/nci-60/default.htm.
# Compounds with GIPRCNT values below 10 were considered active. Activity score was based on GIPRCNT using the following formula: […]
# Score is 0 for GIPRCNT values of 100 or above, 50 for GIPRCNT values of 0, and 100 for GIPRCNT values of -100.
row,Compound,growth
1,CCOC(=O)CNC(=O)CN(Cc1ccccc1)C(=O)[C@@]1(C)CCC[C@]2(C)[C@H]3C[C@H]4C(C(C)C)=C[C@]3(CC[C@H]21)[C@@H]1C(=O)OC(=O)[C@@H]14,48.9% (inactive)
2,O=C(Nc1ccc(Cl)c([N+](=O)[O-])c1)Nc1ccc(Cl)c([N+](=O)[O-])c1,-27.2% (active)
3,O=c1c2ccccc2nc(COc2ccccc2)n1/N=C/c1ccc(N2CCOCC2)cc1,117% (inactive)
4,Cn1cc(/C=N/Nc2cccc(Cl)n2)c2ccccc21,-1.15% (active)
5,COc1ccc(CCN2C(=O)/C(=C/c3csc(C#N)n3)SC2=S)cc1OC,-80.6% (active)
6,COc1ccc2[nH]c(O)c(N=NC(=O)c3cc(-c4ccc(C)cc4)nc4ccccc34)c2c1,76.2% (inactive)
7,COc1ccc(/C=C/C(=O)c2ccc(N3CCN(C)CC3)cc2)c(C(F)(F)F)c1,-10.7% (active)
8,COc1cc(NC(=O)c2cc(-c3ccc(F)cc3F)ccc2O)cc(OC)c1OC,15% (inactive)
9,Clc1ccc2c(N/N=C/c3c[nH]c4ccc(Br)cc34)ccnc2c1,-94.2% (active)
10,C=C1CCC2C3(C)COC(c4ccccc4F)OC3CCC2(C)C1C/C=C1/C(=O)OCC1O (stereo not given),-22.6% (active)
11,COc1cccc2nc(Nc3cccc(NC(=O)c4ccc(CN5CCCN(C)CC5)c(C(F)(F)F)c4)c3)ccc12,-87.9% (active)
12,Cc1cc(=O)oc2cc(OCCCCOc3ccc(/C=C/C(=O)Nc4ccccc4[N+](=O)[O-])cc3)ccc12,169% (inactive)
13,N#Cc1c(NC(=O)c2ccc(C(F)(F)F)c(Cl)c2)sc2c1CCC(=O)C2,-71.2% (active)
14,Cc1ccn2c(C(=O)c3ccc(Br)cc3)cc(-c3cc(-c4ccc(N(C)C)cc4)c(C#N)c(N)n3)c2c1,-15% (active)
15,CC1(c2ccccc2)NC(=O)N(CC(=O)Nc2ccc(C(=O)/C=C/c3ccc(Cl)cc3)cc2)C1=O (stereo not given),-9.47% (active)
16,CNC(=O)c1cc(-c2ccc(NC(=O)Nc3ccc(C)cc3)cc2)nc2cccnc12,-14.3% (active)
17,O=c1c2ccccc2nc(COc2ccccc2)n1/N=C/c1ccc(F)cc1,78% (inactive)
18,CC(C)C1=C[C@@]23CC[C@@H]4[C@](C)(CCC[C@]4(C)C(=O)NCc4ccccc4)[C@H]2C[C@@H]1[C@H]1C(=O)CCC(=O)[C@H]13,70.1% (inactive)
19,O=C(NCCCCC(c1ccc(F)cc1)c1ccc(F)cc1)NCCCc1cccnc1,-3.04% (active)
20,NC1=NC(c2ccccc2Cl)N=C(Nc2nn[nH]n2)N1 (stereo not given),103% (inactive)

row,Compound,growth
1,COc1cc2c3c(n(CCCn4ccnc4)c(=O)c2cc1OC)-c1nc2c(cc1C3=O)OCO2,-29.8% (active)
2,COc1cccc(C(N)=Nc2ccc(OCCCCCCn3cncn3)cc2)c1,17.5% (inactive)
3,COc1ccc2nc(Cl)c(-c3cc(-c4ccccc4)nc(=S)[nH]3)cc2c1,76% (inactive)
4,O=c1[nH]c2ccccc2cc1CSc1ccc(Nc2nccc(-c3ccc(Cl)cc3)n2)cc1,-67.5% (active)
5,CCCn1c(O)c(N=Nc2nc(-c3cc4ccccc4oc3=O)cs2)c2cc(Br)ccc21,94.8% (inactive)
6,Cc1ccc2nc(-c3ccc(-c4nnc(SCC(=O)Nc5ccc(Br)cc5)o4)cc3)[nH]c2c1,80.6% (inactive)
7,COc1cc(/C=C/C(=O)c2ccc(C(F)(F)F)cc2)ccc1Oc1nc(Nc2ccc(F)cc2)nc(N(C)C)n1,66.4% (inactive)
8,C=C(C)[C@@H]1CC[C@]2(COP(=O)(OCC)OCC)CC[C@]3(C)[C@H](CC[C@@H]4[C@@](C)(CCCN)[C@H](C(=C)C)CC[C@]43C)[C@@H]12,5.69% (active)
9,N#Cc1c(-c2ccc(F)cc2)nc(SCc2ccc(F)cc2)nc1N1CCOCC1,62.1% (inactive)
10,CN1CCc2c(sc3ncnc(N/N=C/c4cn(-c5ccccc5)nc4-c4ccc(Br)cc4)c23)C1,16.8% (inactive)
11,COc1ccc2nc(Cl)c(-c3cc(-c4ccccc4)nc(N)n3)cc2c1,14.9% (inactive)
12,CC(C)CCSc1nc(NC2CC2)c(C#N)c(-c2ccc(C(C)C)cc2)n1,106% (inactive)
13,COc1cc2c(cc1OC)/C(=C\c1sc(Nc3ccc(O)cc3)nc1O)C(C(=O)O)=N2,-1.14% (active)
14,CCCn1c(=O)c2[nH]c(-c3ccc(OCc4nc5ccc(C)cc5[nH]4)cc3)nc2n(CCC)c1=O,16.7% (inactive)
15,COc1cc(OC(F)(F)F)ccc1C(=O)Nc1sc2c(c1C#N)CCC(=O)C2,77.7% (inactive)
16,COc1cccc(/C=N/NC(=O)c2ccc3nc(-c4ccc(Cl)cc4)[nH]c3c2)c1O,-96.1% (active)
17,COc1cccc(COc2ccc(/C=C3\Oc4cc(O)ccc4C3=O)cc2)c1,12.2% (inactive)
18,CCCCSc1nc(Nc2ccc(/C(C)=N/NC(N)=S)cc2)c(C#N)c(-c2ccccc2)n1,-28.4% (active)
19,COC[C@@H](CC(C)C)N=C1N/C(=C\c2ccc3ncsc3c2)C(=O)N1C,-5.24% (active)
20,CC(C)(C)Nc1nc2cc(Cl)c(Cl)cc2nc1S(C)(=O)=O,-28.5% (active)
